# PubChem BioAssay (EPA / NIEHS)
# Results filed as inconclusive are left out. Calls of active or inactive are those of the source. The calls were made as follows: active = hit-call score of the fitted dose curve at least 0.9, where 1 is the maximum; inconclusive = response in the unintended direction; inactive = score below 0.9.
# Key:
# [1] = ACEA_ER_AUC_viability: ACEA Biosciences xCELLigence Real-Time Cell Analysis on Estrogen Receptor Agonism for Viability (AID 2283782);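 also: continuous compound exposure with impedance area under curve over 80 h; hit means loss of impedance signal meaning reduced cell growth or viability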
# How it was run: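 T-47D; phenol red-free RPMI1640 + 10% CS-FBS; 8 conc., 1:4 serial, max 100 uM final, ≤0.5% DMSO; n = 2; continuous exposure; impedance monitored to 80 h post-dose; AUC vs DMSO.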
# [2] = STM_H9_NormalizedViability: Cytotoxicity Assessment at 120 hours in the Stemina devTOX quickPredict H9 human embryonic stem cell (hESC)-based Assay (AID 2283784)
# How it was run: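 Undifferentiated H9 hESCs kept pluripotent were exposed to compound, with media and chemical replaced every 24h. CellTiter-Fluor protease-substrate fluorescence was background-corrected and normalized per plate to the 0.1% DMSO vehicle; signal loss indicates reduced viability.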
# AR (gene 367) [3] = biological target: AR (gene 367) (UniProt P10275); assay: ACEA_AR_antagonist_80hr: ACEA Biosciences xCELLigence Real-Time Cell Analysis on Androgen Receptor Antagonism for Proliferation (AID 2283787);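 also: hits lower the impedance growth signal relative to DMSO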
# Chain of AR (gene 367) (P10275 whole entry, looked up): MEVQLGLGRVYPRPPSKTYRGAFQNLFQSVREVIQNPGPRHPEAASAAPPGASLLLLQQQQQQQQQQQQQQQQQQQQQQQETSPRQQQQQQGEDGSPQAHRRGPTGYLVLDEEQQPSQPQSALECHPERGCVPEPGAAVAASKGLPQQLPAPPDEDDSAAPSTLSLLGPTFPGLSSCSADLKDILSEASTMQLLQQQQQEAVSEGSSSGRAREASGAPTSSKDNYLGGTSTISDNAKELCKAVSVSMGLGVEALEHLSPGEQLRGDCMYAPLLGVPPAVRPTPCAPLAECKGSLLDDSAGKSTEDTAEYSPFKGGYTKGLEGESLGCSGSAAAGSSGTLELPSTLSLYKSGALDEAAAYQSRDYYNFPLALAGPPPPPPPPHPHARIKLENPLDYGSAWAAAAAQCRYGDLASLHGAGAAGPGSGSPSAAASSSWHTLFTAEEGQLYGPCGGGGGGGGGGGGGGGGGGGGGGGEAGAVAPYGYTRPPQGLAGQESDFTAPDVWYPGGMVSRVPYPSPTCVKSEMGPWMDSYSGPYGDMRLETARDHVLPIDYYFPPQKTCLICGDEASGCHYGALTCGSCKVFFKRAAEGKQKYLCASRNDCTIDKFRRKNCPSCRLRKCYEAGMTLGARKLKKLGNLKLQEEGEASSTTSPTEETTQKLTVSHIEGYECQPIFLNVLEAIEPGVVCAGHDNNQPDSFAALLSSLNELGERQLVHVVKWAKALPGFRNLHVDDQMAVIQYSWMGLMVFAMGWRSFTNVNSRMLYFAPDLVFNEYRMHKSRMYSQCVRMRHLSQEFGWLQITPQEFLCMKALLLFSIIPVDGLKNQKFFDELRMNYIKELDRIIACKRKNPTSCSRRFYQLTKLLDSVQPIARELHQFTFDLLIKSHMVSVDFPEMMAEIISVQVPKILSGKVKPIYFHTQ
# How it was run: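 Growth-kinetic antagonist readout in 22Rv1 cells, taken 80 h after continuous compound exposure. Activity fitted as signal loss relative to DMSO negative control.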
# AR (gene 367) [4] = biological target: AR (gene 367) (UniProt P10275); assay: ACEA_AR_agonist_80hr: ACEA Biosciences xCELLigence Real-Time Cell Analysis on Androgen Receptor Agonism for Proliferation (AID 2283783);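 also: hits increase impedance growth signal above DMSO baseline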
# Experimental: ACEA_AR_agonist is a cell-based, single-readout assay that uses 22Rv1, a human prostate cancer cell line, with measurements taken at 80 hours after chemical dosing in a 384-well plate, although TO5 and TO6 (mc0.srcf) used a 96-well plate. Differences in plate size can be ignored given data normalization.ACEA_AR_agonist_80hr is one of two assay component(s) measured or calculated from the ACEA_AR assay. It is designed to make measurements of real-time cell-growth kinetics, a form of growth reporter, as detected with electrical impedance signals by Real-Time Cell Electrode Sensor (RT-CES) technology.Data from the assay component ACEA_AR_agonist_80hr was analyzed in the positive analysis fitting direction relative to DMSO as the negative control and baseline of activity. Using a type of growth reporter, measures of the cells for gain-of-signal activity can be used to understand the signaling at the pathway-level as they relate to the geneAR Furthermore, this assay endpoint can be referred to as a primary readout, because this assay has produced multiple assay endpoints where this one serves a signaling function. To generalize the intended target to other relatable targets, this assay endpoint is annotated to the nuclear receptor intended target family, where the subfamily is steroidal.
# The xCELLigence system Multi-E-Plate stations were used to measure the time-dependent response to chemicals. Each compound was tested in an eight-point, 1:4 serial dilution series starting at a maximum final concentration of 100 uM. A maximum starting concentration of 0.5% DMSO was present in the 100 uM chemical samples and was diluted along with the test article dilution series. The screen was performed in biological duplicate using two separate, 96-well, E-Plates 96 for each dilution series (n = 2). Positive controls (MG132 and testosterone) and a negative control (assay media) were tested in quadruplicate on each testing plate. […] Reference compounds were tested with 8 concentrations with 1:5 serial dilutions. All screening was carried out by ACEA Biosciences, Inc. (San Diego, CA). 22Rv1 cells purchased from ATCC were maintained in media supplemented with 10% fetal bovine serum (FBS). Before screening, 22Rv1 cells were preconditioned in assay medium. Cells were then detached and seeded in E-Plates 96 in assay medium. After overnight monitoring of growth once every hour, compounds were added to […] cells and remained in the medium until the end of the experiment. Cellular responses were then recorded once every 5 min for the first 5 h, and once every hour for an additional 100 h.
compound,measurement,setting,value
CC(C)(C)C(O)(CCc1ccc(Cl)cc1)Cn1cncn1 (centres undefined),AC50,[1],69.2 µM (active)
same,AC50,[2],78.7 µM (active)
Nc1ccc([N+](=O)[O-])cc1,AC50,[1],7.37 µM (active)
same,AC50,AR (gene 367) [3],22 µM (active)
O=[N+]([O-])C(Br)(CO)CO,AC50,[1],32.7 µM (active)
same,outcome,AR (gene 367) [4],inactive
same,AC50,AR (gene 367) [3],30.6 µM (active)
CCC[CH2][Sn]([Cl])([CH2]CCC)[CH2]CCC,AC50,[1],0.767 µM (active)
same,AC50,[2],0.642 µM (active)
OCCCBr,outcome,[2],inactive
O=C(Nc1ccccc1)c1ccccc1I,outcome,[1],inactive
same,outcome,AR (gene 367) [3],inactive
Oc1ccc2ccc3cccc4ccc1c2c34,AC50,[1],79.6 µM (active)
same,outcome,[2],inactive
CCNS(=O)(=O)C(F)(F)C(F)(F)C(F)(F)C(F)(F)C(F)(F)C(F)(F)C(F)(F)C(F)(F)F,AC50,AR (gene 367) [4],48.2 µM (active)
same,outcome,AR (gene 367) [3],inactive
CNC(=O)Oc1cccc2c1OC(C)(C)C2,outcome,[1],inactive
same,AC50,[2],21.4 µM (active)
same,outcome,AR (gene 367) [3],inactive
O=C1CCCO1,outcome,[2],inactive
same,outcome,AR (gene 367) [3],inactive
O=P(OCCCl)(OCCCl)OCCCl,outcome,[1],inactive
same,outcome,[2],inactive
Cc1cc(N=Nc2ccccc2C)ccc1N,AC50,[1],50 µM (active)
same,AC50,AR (gene 367) [3],52.6 µM (active)
O=[N+]([O-])c1ccc(Oc2ccc(Cl)cc2Cl)cc1,AC50,[2],77 µM (active)
[Cl-].[Cl-].[Hg+2],AC50,[1],16.9 µM (active)
same,AC50,[2],1.36 µM (active)
CO[C@@H]1[C@H](OC(=O)NC(=O)CCl)CC[C@]2(CO2)[C@H]1[C@@]1(C)O[C@@H]1CC=C(C)C,AC50,[2],0.0978 µM (active)
same,AC50,AR (gene 367) [3],12.6 µM (active)
CN(C)C(=O)Nc1ccc(Cl)cc1,outcome,[1],inactive
same,outcome,[2],inactive
Clc1ccc(Cl)c(Cl)c1,outcome,[2],inactive
CC(C)N(Cc1ccccc1)C(=O)C(C)(C)C,outcome,AR (gene 367) [3],inactive
CCCCCCCCn1sccc1=O,AC50,[1],11.8 µM (active)
same,AC50,[2],47.7 µM (active)
C[N+](C)(C)CC1CO1 (centres undefined),outcome,[1],inactive
same,AC50,[2],24 µM (active)
same,outcome,AR (gene 367) [3],inactive
Cc1ccc(N)c(N)c1,AC50,[1],6.06 µM (active)
same,AC50,[2],26.9 µM (active)
Nc1ccc(Oc2ccc(N)cc2)cc1,AC50,[2],75.5 µM (active)
CCCCC(CC)COC(=O)c1ccc(C(=O)OCC(CC)CCCC)c(C(=O)OCC(CC)CCCC)c1 (centres undefined),outcome,AR (gene 367) [4],inactive
CC(C)COC(=O)c1ccccc1C(=O)OCC(C)C,outcome,[1],inactive
same,outcome,[2],inactive
Cc1cccc(N)c1N,outcome,[1],inactive
same,AC50,[2],75.7 µM (active)
CCN(CC)N=O,outcome,[2],inactive
CCCCCCCCCCCCCN1CC(C)OC(C)C1 (centres undefined),outcome,[2],inactive
Cc1ccc(N)cc1,AC50,[2],40.9 µM (active)
CC(C)(O)c1cnn2c(-c3ccc(F)c(-c4c(F)cccc4C#N)c3)cnc2n1,AC50,AR (gene 367) [3],57.9 µM (active)
CC(C)(OOC(C)(C)c1ccccc1)c1ccccc1,AC50,[1],77.1 µM (active)
same,outcome,AR (gene 367) [4],inactive
same,AC50,AR (gene 367) [3],26.6 µM (active)
